Reference: PubChem BioAssay (NCATS)
Values joined by “and” are separate entries in the source; they are usually repeats but may differ in a detail not shown here. Equal values may be shown once. Inconclusive results are not listed. A call without a number means that no potency is given here. A number with no mark means an inactive call. Active and inactive are the calls of the source. Calls follow the shape of the dose curve; as a rule, active = well fitted curve in the direction sought with a large enough effect; inconclusive = small, poorly fitted or top-dose-only effect, or another doubt; inactive = no such curve, though single readings can be large; an effect the other way counts as inactive or inconclusive.

Legend:
[1] = target: Cellular tumor antigen p53 (Homo sapiens) (UniProt P04637); experiment: Primary qHTS for small molecule compounds that upregulate eGFP-tagged delta133p53alpha (in N-terminal) cells. (AID 2060322); conditions: NCI-H358 eGFP-delta133p53alpha fluorescence, 24 h; activation: active compounds read high;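 also: cells pre-induced with doxycycline then dosed without doxycycline; series mostly up to about 56 µM; nearly all actives have a fitted effect of over 75% in size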
In short: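 NCI-H358 cells pre-induced 24 h with 10 ng/ml doxycycline for eGFP-delta133p53alpha, plated dox-free and exposed 24 h at 37C to titrated compounds. Fixed, Hoechst-stained; gated GFP peak intensity by laser scanning cytometry, normalized to DMSO (0%) and 57.5 uM 5-azacytidine (100%).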

[2] = BET inhibitor-based combinations targeting novel dependencies in MECOM-rearranged (r) AML: OCI-AML3 cell line (AID 2202232); conditions: Potency: OCI-AML3 viability; also: nearly all actives have a fitted effect of over 35% in size; also: potency is read from the fitted curve at half-maximal effect
In short: (§1)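 500 cells/well; 11-pt dose curve; 48 h, standard incubator; CellTiter-Glo luminescence after 15 min RT; DMSO/empty-well normalization; AUC plus Z-AUC (mean-centered within each line).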

[3] = BET inhibitor-based combinations targeting novel dependencies in MECOM-rearranged (r) AML: MV-4-11 cell line (AID 2202233); also: nearly all actives have a fitted effect of over 45% in size; also: potency is read from the fitted curve at half-maximal effect
In short: (§2)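 Cells were plated at 500 per well and exposed to each drug across an 11-point dose range for 48 hr at standard incubator conditions. Viability was read by CellTiter-Glo luminescence, and activity was expressed as AUC and per-cell-line Z-transformed AUC.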

[4] = BET inhibitor-based combinations targeting novel dependencies in MECOM-rearranged (r) AML: HNT-34 cell line (AID 2202234); also: nearly all actives have a fitted effect of over 35% in size; also: potency is read from the fitted curve at half-maximal effect
In short: as §2

[5] = BET inhibitor-based combinations targeting novel dependencies in MECOM-rearranged (r) AML: UCSD-AML1 cell line (AID 2202235); also: nearly all actives have a fitted effect of over 40% in size; also: potency is read from the fitted curve at half-maximal effect
In short: as §2

[6] = BET inhibitor-based combinations targeting novel dependencies in MECOM-rearranged (r) AML: AML-191 cell line (AID 2202236; also: nearly all actives have a fitted effect of over 35% in size; also: potency is read from the fitted curve at half-maximal effect)
In short: as §1

[7] = BET inhibitor-based combinations targeting novel dependencies in MECOM-rearranged (r) AML: AML-194 cell line (AID 2202237; also: nearly all actives have a fitted effect of over 40% in size; also: potency is read from the fitted curve at half-maximal effect)
In short: as §1

Sequence of Cellular tumor antigen p53 (Homo sapiens) (P04637 whole entry, looked up): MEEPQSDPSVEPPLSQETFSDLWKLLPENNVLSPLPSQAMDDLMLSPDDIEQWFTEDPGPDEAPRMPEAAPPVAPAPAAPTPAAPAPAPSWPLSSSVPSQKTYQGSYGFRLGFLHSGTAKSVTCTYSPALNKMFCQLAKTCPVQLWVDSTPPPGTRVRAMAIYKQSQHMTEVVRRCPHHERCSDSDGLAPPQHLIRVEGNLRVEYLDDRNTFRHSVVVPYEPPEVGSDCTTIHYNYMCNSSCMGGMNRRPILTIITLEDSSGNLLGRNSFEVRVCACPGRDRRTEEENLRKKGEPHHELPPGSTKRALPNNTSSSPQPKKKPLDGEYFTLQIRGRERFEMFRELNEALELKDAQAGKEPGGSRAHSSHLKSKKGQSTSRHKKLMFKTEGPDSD

Row | SMILES | activation [1] | Potency [2] | Potency [3] | Potency [4] | Potency [5] | Potency [6] | Potency [7]
1 | Nc1nc2[nH]cc(CCc3ccc(C(=O)N[C@@H](CCC(=O)O)C(=O)O)cc3)c2c(=O)[nH]1 | -41.3% | 0.662 µM (active) | 0.372 µM (active) | inactive | 1.05 µM (active) | 525 nM (active) | inactive
2 | C[C@H]1C[C@@H]2[C@H]([C@@H](O)C[C@@]3(C)[C@H]2CC[C@]3(O)C(=O)CO)[C@@]2(C)C=CC(=O)C=C12 | 5.86% | inactive | inactive | – | inactive | 263 nM (active) | 0.209 µM (active)
3 | Cc1ccc(S(=O)(=O)Nc2nc3ccccc3nc2Nc2ccc3nsnc3c2)cc1 | 6.55% | inactive | inactive | inactive | inactive | inactive | inactive
4 | Cc1noc(-c2ccc(CSCCC(=O)O)cc2)c1NC(=O)OC(C)c1ccccc1Cl (stereo unspecified) | -1.99% | inactive | inactive | inactive | inactive | inactive | inactive
5 | NC1=N[C@H]2[C@H](CS[C@H]2CCCCC(=O)O)N1 | -4.3% | inactive | inactive | inactive | – | inactive | inactive
6 | Cc1cc(OCCCS(C)(=O)=O)cc(C)c1-c1cccc(COc2ccc3c(c2)OC[C@H]3CC(=O)O)c1 | 5.3% | inactive | inactive | inactive | – | inactive | inactive
7 | O=C(/C=C/C#Cc1cccc(NS(=O)(=O)c2ccccc2)c1)NO | -10.1% | 0.574 µM (active) | 0.182 µM (active) | 0.723 µM (active) | 0.645 µM (active) | 723 nM (active) | 0.91 µM (active)
8 | C[N+]1(C)[C@@H]2CC(OC(=O)[C@H](CO)c3ccccc3)C[C@H]1[C@@H]1O[C@@H]12 (stereo partly specified) | -7.53% | inactive | inactive | inactive | inactive | inactive | inactive
9 | CC1(C)CCC2=C(O1)c1ccccc1C(=O)C2=O | -0.948% | 18.6 µM (active) | 18.6 µM (active) | 16.6 µM (active) | 9.34 µM (active) | – | 26.3 µM (active)
10 | C[C@@H]1C(=O)O[C@H]2CC34[C@H]5C[C@@H](C(C)(C)C)C36[C@H](OC(=O)[C@@H]6O)O[C@@]4(C(=O)O5)[C@]21O (stereo partly specified) | 14% | inactive | inactive | – | inactive | – | –
11 | CC(Cc1ccc(O)c(O)c1)(NN)C(=O)O (stereo unspecified) | -5.67% | inactive | inactive | inactive | inactive | inactive | inactive
12 | Oc1ccc(C2CCN(c3ccnc4ccccc34)CC2)cc1O | 25.9% | 13.2 µM (active) | 9.34 µM (active) | – | inactive | – | –
13 | Cc1c(C)c2c(c(C)c1O)CCC(C)(COc1ccc(CC3SC(=O)NC3=O)cc1)O2 (stereo unspecified) | -7.34% | inactive | inactive | 18.6 µM (active) | inactive | inactive | inactive
14 | COc1c(C)cnc(Cn2cnc3c(Cl)nc(N)nc32)c1C | -17.3% | 0.372 µM (active) | 0.118 µM (active) | – | 0.209 µM (active) | 525 nM (active) | –
15 | O=C(Nc1nnc(-c2ccco2)o1)c1cc(-c2ccccc2)nc2ccccc12 | -15% | 14.8 µM (active) | 20.9 µM (active) | – | 8.33 µM (active) | 11800 nM (active) | 13.2 µM (active)
16 | OC1CCC(Nc2ncc3nc(Nc4c(F)cc(F)cc4F)n([C@@H]4CCOC4)c3n2)CC1 (stereo partly specified) | 52.2% | 18.6 µM (active) | 20.9 µM (active) | – | inactive | 16600 nM (active) | –
17 | CN1C(C(=O)Nc2ccccn2)=C(O)c2sc(Cl)cc2S1(=O)=O | -22.9% | inactive | inactive | inactive | inactive | inactive | –
18 | CCOC(=O)[C@H](CCc1ccccc1)N[C@H]1CS[C@H](c2cccs2)CN(CC(=O)O)C1=O | -24.3% and -1.2% | 20.9 µM (active) | 20.9 µM (active) | – | inactive | – | –
19 | Clc1ccc(C(Cn2ccnc2)OCc2ccc(Sc3ccccc3)cc2)c(Cl)c1 (stereo unspecified) | -3.95% and 8.63% | inactive | 14.8 µM (active) | 20.9 µM (active) | 20.9 µM (active) | – | –
20 | CCCCCCCCCCCCc1ccc(S(=O)(=O)Nc2nncs2)cc1 | -6.63% | inactive | inactive | inactive | inactive | inactive | inactive
21 | O=C(O)[C@H](Cc1c[nH]c2ccccc12)N1C(=O)c2ccccc2C1=O | -29% | inactive | inactive | inactive | 3.32 µM (active) | inactive | inactive
